Results on six sequences are retold here after the supplement of paper PMC6555819.

Holding throughout (assay): PBM binding z-score (relative to random genomic background probes); higher = stronger binding; sequences stand for … in GC…GCGATTGACAGCGTAGAATGAAGG
The subject of experiment [1] is FXR:RXRa (NR concentration 270 nM, RXRa partner concentration 90 nM). The procedure, abridged:
(§1)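 Custom Agilent 4×180K protein-binding microarrays carried double-stranded probes. Their 34-nt variable regions held direct-repeat seeds, single-nucleotide variants, half-site ablations and random human genomic background sequences. Arrays were incubated 1 h with ligand-free nuclear receptor dimers in PBS pH 7.4, 2% milk, 0.02% Triton X-100, 1 mM DTT, 0.2 mg/mL BSA and 0.4 mg/ml salmon testes DNA. Antibodies against each partner (one per run) detected binding, and scanned fluorescence was regression-normalized. Binding z-scores use random background probes as reference.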

Experiment [2] concerns LXRa:RXRa (NR concentration 270 nM, RXRa partner concentration 90 nM). A digest of the protocol:
as §1

Experiment [3] relates to LXRa homodimer (NR concentration 270 nM). A digest of the protocol:
as §1

Experiment [4] has as its system LXRb:RXRa (NR concentration 270 nM, RXRa partner concentration 90 nM). A digest of the protocol:
as §1

The subject of experiment [5] is LXRb homodimer (NR concentration 270 nM). A digest of the protocol:
as §1

In experiment [6] the test system is PPARa:RXRa (NR concentration 270 nM, RXRa partner concentration 90 nM). A digest of the protocol:
as §1

In experiment [7] the test system is PPARg:RXRa (NR concentration 180 nM, RXRa partner concentration 90 nM). The procedure, abridged: as §1
The test system of experiment [8] is PPARg:RXRa 270nM:90nM, anti-RXR (NR concentration 270 nM, RXRa partner concentration 90 nM). A digest of the protocol: as §1
In experiment [9] the test system is PPARg:RXRa 30nM:10nM, anti-RXR (NR concentration 30 nM, RXRa partner concentration 10 nM). The procedure, abridged: as §1
In experiment [10] the test system is PPARg:RXRa 90nM:30nM, anti-RXR (NR concentration 90 nM, RXRa partner concentration 30 nM). A digest of the protocol:
as §1

Experiment [11] has as its system PPARg:RXRa DBDmut IVT, anti-RXR (DBD mutation: RXRa K156A/R161A, NR concentration 270 nM, RXRa partner concentration 90 nM). A digest of the protocol:
as §1

For experiment [12], the system named is PPARg:RXRa IVT, anti-PPARg (NR concentration 270 nM, RXRa partner concentration 90 nM). The procedure, abridged: as §1
For experiment [13], the system named is PPARg DBDmut:RXRa IVT, anti-PPARg (DBD mutation: PPARg1 K132A/R137A, NR concentration 270 nM, RXRa partner concentration 90 nM). A digest of the protocol: as §1
Experiment [14] relates to PPARg DBDmut IVT, anti-PPARg (DBD mutation: PPARg1 K132A/R137A, NR concentration 270 nM). The procedure, abridged:
as §1

The test system of experiment [15] is PPARg homodimer (NR concentration 180 nM). The procedure, abridged:
as §1

For experiment [16], the system named is PXR:RXRa (NR concentration 270 nM, RXRa partner concentration 90 nM). A digest of the protocol: as §1
Experiment [17] deals with PXR homodimer (NR concentration 270 nM). A digest of the protocol: as §1
In experiment [18] the test system is RARa:RXR (NR concentration 270 nM, RXRa partner concentration 90 nM). A digest of the protocol: as §1
Experiment [19] concerns RARa homodimer (NR concentration 270 nM). A digest of the protocol:
as §1

The subject of experiment [20] is RARb:RXRa (NR concentration 270 nM, RXRa partner concentration 90 nM). The procedure, abridged: as §1

Consider TCTAGTTGGCCAAAGGTCACACACTCGAAATGCG, for which the PBM binding z-score in [1] came out at 5.4; in experiment [2] it was 5.41; in experiment [3] it was 3.89; in experiment [4] it was 5.44; in [5] it was 1.17; in [6], 6.16. Besides, the PBM binding z-score in experiment [7] turned out to be 11; in [8], 9.37; in experiment [9] it was 11.1; in experiment [10], 11.3; in experiment [11] it was 2.73; in experiment [12], 5.56. Further, the PBM binding z-score in [13] is 0.249; in [14] it was 0.877; in [15], 6.18; in [16], 5.82; in experiment [17], 1.45; in [18], 6.89. Also, the figures for the PBM binding z-score in [19] and in experiment [20] were 3.8 and 4.93, respectively.
Take ATCGACAGGTCGACGAGGTGAGTATACACCGTTT: the PBM binding z-score is 0.539 in experiment [1]; 0.314 in [2]; -0.541 in experiment [3]; 0.288 in experiment [4]; -0.436 in [5]; 1.42 in [6]. The PBM binding z-score in experiment [7] was 1.11; in experiment [8], 0.392; in experiment [9], 0.0912; in experiment [10] it was -0.0285; in [11] it was -0.262; in experiment [12] it was 0.929. Further, the PBM binding z-score is 0.221 in experiment [13]; 0.384 in experiment [14]; 0.58 in experiment [15]; 0.461 in [16]; -0.437 in experiment [17]; 1.54 in experiment [18]. Besides, the PBM binding z-score worked out at 0.5 in [19] and 1.53 in experiment [20].
As for CCCACTGGGCCAAAGGTCATTGATTCCAATGCTC, the PBM binding z-score in [1] came to 4.95; in experiment [2], 4.92; in experiment [3], 4.26; in experiment [4] it was 4.72; in experiment [5], 0.641; in experiment [6] it was 6.5. Moreover, the PBM binding z-score in experiment [7] was determined as 11.7; in experiment [8], 10.5; in experiment [9], 10.2; in [10] it was 11; in experiment [11], 4.77; in experiment [12], 6.2. Also, the PBM binding z-score in experiment [13] was 0.334; in experiment [14], -0.118; in experiment [15], 3.86; in [16], 5.36; in experiment [17], 1.81; in experiment [18], 6.34. Further, the results for the PBM binding z-score in experiment [19] and in [20] were 1.99 and 4.39, respectively.
For CAGCCTATGTCAGGGCCAGTATAGGAGGAACGTT, the PBM binding z-score in [1] is -0.392; in experiment [2] it was -0.569; in experiment [3], -0.136; in [4], -0.524; in experiment [5], -0.259; in [6], -0.324. The PBM binding z-score in experiment [7] is 0.129; in experiment [8], -0.472; in experiment [9], -0.514; in [10], -0.506; in [11] it was -0.717; in [12], -0.807. Besides, the PBM binding z-score in experiment [13] was -1.25; in experiment [14] it was -0.192; in experiment [15], -0.0188; in experiment [16], -0.63; in experiment [17], -0.46; in experiment [18], -0.507. In addition, the PBM binding z-score was -0.292 in [19] and 0.105 in experiment [20].
As for ACAGATAGGTGAGTGAAGGTAACTCAGCTGGACG, the PBM binding z-score in experiment [1] is 0.482; in [2], 0.0886; in experiment [3], -0.209; in [4], -0.39; in experiment [5] it was -0.76; in [6] it was 0.462. The PBM binding z-score is 0.821 in [7]; 0.426 in [8]; -0.17 in experiment [9]; 0.325 in experiment [10]; 1.53 in experiment [11]; 1.14 in experiment [12]. Also, the PBM binding z-score in experiment [13] is 0.306; in experiment [14] it was -0.218; in experiment [15], 0.357; in experiment [16] it was -0.303; in experiment [17], -0.159; in experiment [18] it was 0.0919. Besides, the PBM binding z-score is -0.566 in [19] and 0.558 in [20].
For GCTGCTAGGTCAACTGATAGTCAGCTAAAGCTCG, the PBM binding z-score in experiment [1] is 4; in [2], 2.78; in experiment [3] it was -0.18; in experiment [4] it was 1.91; in experiment [5] it was -0.159; in experiment [6], 3.77. The PBM binding z-score in [7] turned out to be 2.91; in experiment [8], 3.17; in [9], 0.765; in [10], 2.41; in [11] it was 4.86; in experiment [12], 4.12. Moreover, the PBM binding z-score in experiment [13] is 0.166; in experiment [14], -1.36; in [15], 0.644; in [16] it was 1.05; in experiment [17], -0.294; in experiment [18], 2.13. Further, the PBM binding z-score in experiment [19] is -0.287; in experiment [20], 4.09.
